Laboratory results taken from PubChem BioAssay (NCATS).
Where “and” joins values, the source holds several entries; their conditions need not be identical. Identical values can stand only once. A number with no mark means an inactive call. Results filed as inconclusive are left out. A call without a number means that no potency is given here. Calls of active or inactive are those of the source. Unless noted, calls come from the whole dose curve; as a rule, active = well fitted curve in the direction sought with a large enough effect; inconclusive = small, poorly fitted or top-dose-only effect, or another doubt; inactive = no such curve, though single readings can be large; an effect the other way counts as inactive or inconclusive.

Columns and labels:
[1] = Cell Viability - SH-SY5Y (AID 544); conditions: SH-SY5Y neuroblastoma cell viability; viability change, negative = cytotoxic: at 92.2 µM (top of the series);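 note: cells exposed to compound for 40 hours; nearly all actives have a fitted effect of over 55% in size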; note: potency is the fitted concentration of half-maximal effect
Method in brief: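 Quantitative HTS in SH-SY5Y neuroblastoma cells, 40 hr treatment at 37 °C, ATP content by luciferase luminescence; AC50 from Hill fits.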

[2] = Cell Viability - Mesenchymal (AID 546);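 note: cells exposed to compound for 40 hours before reading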; note: potency is the fitted concentration of half-maximal effect
Method in brief: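 Human renal mesenchymal cells (glomerulus-derived), 1000 cells/well, 5 hr 37 °C pre-incubation; compound 40 hr, 37 °C; CellTiter-Glo, 20 min RT; luminescence; AC50 via Hill equation.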

[3] = Cellular Toxicity (caspase-3) HUV-EC-C (AID 656)
Method in brief: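 HUV-EC-C cells (1000/well) in complete medium, compound-treated 16 h at 37 °C; caspase-3/7 activity read by Caspase-Glo 3/7 luminescence. Normalized to DMSO (basal) and 100 uM tamoxifen (100%); AC50 from Hill-equation concentration-response fits.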

[4] = Cellular Toxicity (caspase-3) SHSY5Y (AID 657)
Method in brief: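 SH-SY5Y human neuroblastoma cells, 1500/well, exposed to compound for 16 hours at 37 °C in complete medium. Caspase-3/7 activity read by Caspase-Glo luminescence after 1 hr at room temperature, normalized to DMSO and 10 uM staurosporine; AC50 from Hill fit.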

[5] = Cellular Toxicity (caspase-3) BJ (AID 658)
Method in brief: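 qHTS, BJ fibroblasts, 1000 cells/well; 5 hr preincubation, 16 hr compound, 37 °C; Caspase-Glo 3/7 reagent, 1 hr RT; luminescence. DMSO = 0%, 10 uM staurosporine = 100%. Hill-equation AC50.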

[6] = Cellular Toxicity (caspase-3) Mesangial (AID 660);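 note: cells exposed to compound for 16 h before the caspase read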
Method in brief: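 AC50 values come from Hill-equation fits of caspase 3/7 activation, measured as Caspase-Glo luminescence in human glomerular mesangial cells exposed to compound for 16 h at 37 °C; 100% set by 100 uM tamoxifen.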

[7] = Cellular Toxicity (caspase-3) H-4-II-E (AID 663); conditions: Potency: caspase-3 activation;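 note: cells exposed to compound for 16 hr before readout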
Method in brief: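 H-4-II-E rat hepatoma, 1500 cells/well, 5 hr settle at 37 °C; compound 16 hr, 37 °C, complete medium; Caspase-Glo 3/7, 20 min RT; luminescence. DMSO = 0%, 100 uM tamoxifen = 100%; Hill-equation AC50.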

[8] = Cellular Toxicity (caspase-3) Hek293 (AID 664); conditions: HEK293 caspase-3 activation, DMSO = 0%, 100 µM tamoxifen = 100%; at 92.2 µM (top of the series);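 note: cells exposed to compound for 16 h at 37 °C before readout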
Method in brief: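 Apoptosis readout: Caspase-Glo 3/7 signal in human HEK293 cells following 16-hour compound incubation. Responses scaled between DMSO baseline and 100 uM tamoxifen.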

[9] = Cellular Toxicity (caspase-3) NIH 3T3 (AID 666);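 note: caspase signal read after 16 h compound exposure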
Method in brief: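 Activity: caspase-3/7 induction, NIH 3T3 cells, 16 hr treatment at 37°C, luminescent Caspase-Glo detection; AC50 via Hill equation.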

[10] = Cell Viability - LYMP2-019 (AID 973);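 note: cells exposed to compound for 24 h at 37 °C; nearly all actives have a fitted effect of over 55% in size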; note: potency is the fitted concentration of half-maximal effect
Method in brief: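 AC50 values come from Hill-equation modelling of qHTS concentration-response curves, where viability is measured as luciferase-based ATP luminescence in the lymphoblastoid line after 24 hr compound exposure in complete culture medium.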

[11] = Cell Viability - LYMP2-023 (AID 975); note: nearly all actives have a fitted effect of over 55% in size; note: potency is the fitted concentration of half-maximal effect;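 for activity change, negative = cytotoxicity: cellular ATP measured by luciferase luminescence as viability proxy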
Method in brief: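 In this qHTS, ATP-based luciferase luminescence (CellTiter-Glo) is quantified in human lymphoblastoid cells after 24 hr compound treatment at 37 C; tetraoctylammonium bromide serves as positive control. Concentration-response curves are Hill-fitted to give AC50.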

[12] = Cell Viability - LYMP2-022 (AID 987); note: nearly all actives have a fitted effect of over 55% in size; note: potency is the fitted concentration of half-maximal effect
Method in brief: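 In this qHTS cytotoxicity screen, compound titrations were incubated 24 hr at 37 C with human lymphoblastoid cells in complete medium. Luciferase-based ATP luminescence provided the viability signal.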

[13] = Cell Viability - LYMP1-002 - Assay at 40 hr (AID 994); note: nearly all actives have a fitted effect of over 60% in size
Method in brief: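 Concentration-dependent ATP loss after 40 hr treatment at 37 C defined toxicity; AC50 values were obtained by fitting the standard Hill equation.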

[14] = qHTS assay for small molecule activators of the p53 signaling pathway (AID 651743; active = well fitted activation curve with a large enough effect in the signal ratio, not every such curve was filed as active; the % refers to the signal ratio; note: potency is the fitted concentration of half-maximal effect); conditions: HCT-116 p53RE-bla, beta-lactamase FRET ratio, 16 h; activation: stronger effect = higher value
Method in brief: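 Reporter: beta-lactamase driven by p53 response elements, stably integrated in HCT-116 cells. Cells seeded at 4,000/well, 5 h preincubation, compound (DMSO) 16 h at 37 C; B/G FRET substrate 2 h RT; fluorescence intensity read.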

[15] = qHTS assay for small molecule disruptors of the mitochondrial membrane potential - 1 hr assay (AID 651754; calls by dose curve; note: nearly all actives have a fitted effect of over 35% in size; note: potency is the fitted concentration of half-maximal effect)
Method in brief: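 In this qHTS format, a 1 hr compound treatment of HepG2 cells precedes Mito-MPS staining, and membrane potential is judged from aggregate (red) against monomer (green) fluorescence intensity.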

[16] = qHTS assay for small molecule disruptors of the mitochondrial membrane potential - 5 hr assay (AID 651755; calls by dose curve; note: nearly all actives have a fitted effect of over 40% in size; note: potency is the fitted concentration of half-maximal effect)
Method in brief: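 Read-out: ratiometric Mito-MPS fluorescence, green monomer (ex 490/em 535) vs red mitochondrial aggregate (ex 540/em 590). HepG2 cells treated 5 hr at 37C before 30 min dye loading.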

[17] = Cell Viability - LYMP1-002 - Assay at 24 hr (AID 993)
Method in brief: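 Viability was judged from intracellular ATP using a luciferase read-out, following a 24-hour compound incubation at 37 C of lymphoblastoid cells seeded at 2500 per well. Concentration-response data were fitted to the Hill equation for AC50.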

[18] = target: Thyroid hormone receptor beta (Homo sapiens) (UniProt P10828); experiment: qHTS assay for small molecule antagonists of thyroid hormone receptor beta signaling (AID 588547; active = well fitted inhibition curve with a large enough effect in the signal ratio, with a control signal flat, not every such curve was filed as active; the % refers to the signal ratio;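 note: cells stimulated with 0.4 nM T3 agonist during compound exposure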); conditions: TR-UAS-bla HEK293, beta-lactamase ratio, antagonist mode, 18 h
Sequence of Thyroid hormone receptor beta (Homo sapiens) (P10828 whole entry, looked up): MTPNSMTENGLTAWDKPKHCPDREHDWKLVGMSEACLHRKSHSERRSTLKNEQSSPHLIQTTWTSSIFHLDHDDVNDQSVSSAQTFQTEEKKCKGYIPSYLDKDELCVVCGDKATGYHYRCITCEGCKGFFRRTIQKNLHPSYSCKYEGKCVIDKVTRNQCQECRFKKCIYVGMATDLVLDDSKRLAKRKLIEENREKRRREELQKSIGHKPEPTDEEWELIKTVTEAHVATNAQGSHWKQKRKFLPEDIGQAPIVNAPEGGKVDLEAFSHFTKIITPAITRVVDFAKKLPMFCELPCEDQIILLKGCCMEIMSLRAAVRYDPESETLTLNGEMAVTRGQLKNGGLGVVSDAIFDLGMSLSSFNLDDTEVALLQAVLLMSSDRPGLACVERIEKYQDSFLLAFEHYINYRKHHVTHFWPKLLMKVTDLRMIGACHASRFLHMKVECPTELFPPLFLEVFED
Method in brief: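 TR-UAS-bla GripTite HEK293 cells in 2% charcoal/dextran FBS medium; compounds 0.59 nM to 92 uM with T3 at 0.4nM final, 18 h at 37 C. Beta-lactamase read by CCF4 fluorescence (460/530 nm); Hill fits gave IC50 and efficacy.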

[19] = target: Peroxisome proliferator-activated receptor alpha (Homo sapiens) (UniProt Q07869); experiment: qHTS assay for small molecule agonists of the peroxisome proliferator-activated receptor alpha (PPARalpha) signaling pathway (AID 651778); conditions: PathHunter PPARalpha complementation, chemiluminescence, 6 h; stronger effect = higher value
Sequence of Peroxisome proliferator-activated receptor alpha (Homo sapiens) (Q07869 whole entry, looked up, the tested form may be a part): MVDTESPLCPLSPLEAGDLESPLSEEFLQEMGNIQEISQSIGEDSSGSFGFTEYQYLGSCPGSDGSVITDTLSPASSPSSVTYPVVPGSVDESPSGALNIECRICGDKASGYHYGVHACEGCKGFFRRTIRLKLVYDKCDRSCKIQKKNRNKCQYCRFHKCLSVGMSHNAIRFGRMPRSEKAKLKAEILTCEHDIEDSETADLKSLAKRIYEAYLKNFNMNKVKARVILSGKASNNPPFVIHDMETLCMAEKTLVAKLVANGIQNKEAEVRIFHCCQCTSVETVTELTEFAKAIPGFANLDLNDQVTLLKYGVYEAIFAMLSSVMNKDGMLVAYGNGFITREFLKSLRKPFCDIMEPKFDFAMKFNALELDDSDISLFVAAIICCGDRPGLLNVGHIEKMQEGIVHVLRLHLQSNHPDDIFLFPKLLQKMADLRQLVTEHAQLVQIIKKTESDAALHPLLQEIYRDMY
Method in brief: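 Enzyme-fragment complementation assay in which ligand-bound PPARalpha translocates and forms an active enzyme that generates chemiluminescence. Cells were plated overnight, exposed to compound for 6 hr at 37 C, and then given detection reagent for 60 min at room temperature.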

[20] = Cell Viability - NIH 3T3 (AID 541); conditions: NIH 3T3 cell viability, qHTS; activity change, negative = cytotoxicity: at 92.2 µM (top of the series);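 note: cells exposed to compound for 40 hours; nearly all actives have a fitted effect of over 25% in size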; note: potency is the fitted concentration of half-maximal effect
Method in brief: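 In this cytotoxicity screen, acute toxicity is scored as an ATP drop measured by CellTiter-Glo in NIH 3T3 fibroblasts following a 40 hr, 37 °C incubation with compound.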

O=[N+]([O-])c1ccc(O)c([N+](=O)[O-])c1
Potency [1]: inactive
Potency [2]: inactive
outcome [3]: inactive
outcome [4]: inactive
outcome [5]: inactive
outcome [6]: inactive
Potency [7]: inactive
caspase-3 activation [8]: -5.23%
Potency [9]: inactive
Potency [10]: inactive
Potency [11]: inactive
Potency [12]: inactive
Potency [13]: inactive
activation [14]: 9.63%
Potency [15]: 21.1 µM (active)
Potency [16]: 37.6 µM (active)

Oc1cc(Cl)c(Cl)c(Cl)c1
Potency [2]: inactive
outcome [3]: inactive
outcome [4]: inactive
outcome [5]: inactive
outcome [6]: inactive
Potency [7]: inactive
Potency [9]: inactive
Potency [17]: inactive
Potency [13]: inactive
Potency [14]: 44.7 µM (active)
Potency [15]: 33.5 µM (active)
Potency [16]: 37.6 µM (active)

CN(C)c1ccc(N=Nc2ccccc2)cc1
Potency [2]: inactive
outcome [3]: inactive
outcome [4]: inactive
outcome [5]: inactive
Potency [7]: inactive
caspase-3 activation [8]: -8.79%
Potency [10]: inactive
Potency [12]: inactive
Potency [13]: inactive
activity change % (negative = inhibition) [18]: -4.36%
activation [14]: -7.04%
max response [19]: -12.4%

[C-]1=CC=CC1.[C-]1=CC=CC1.[Cl-].[Cl-].[Ti+4]
activity change, negative = cytotoxicity [20]: -86.5% (active)
viability change, negative = cytotoxic [1]: -81.6% (active)
Potency [2]: inactive
outcome [3]: inactive
outcome [4]: inactive
outcome [5]: inactive
outcome [6]: inactive
Potency [7]: inactive
caspase-3 activation [8]: 3.8%
Potency [9]: inactive
max response [19]: 0.688%

BrCC(Br)(Br)Br
Potency [2]: inactive
outcome [3]: inactive
Potency [7]: inactive
caspase-3 activation [8]: 7.98%
Potency [11]: 20 µM (active)
Potency [12]: 7.94 µM (active)
Potency [17]: inactive
Potency [13]: inactive
activity change % (negative = inhibition) [18]: -15.5%
activation [14]: -0.838%
Potency [15]: inactive
Potency [16]: inactive
max response [19]: -5.78%

Clc1ccc(C(c2ccccc2Cl)C(Cl)(Cl)Cl)cc1 (stereo unspecified)
Potency [2]: inactive
outcome [4]: inactive
outcome [6]: inactive
Potency [9]: inactive
Potency [10]: inactive
Potency [11]: inactive
Potency [12]: inactive
Potency [17]: inactive
Potency [13]: inactive
activation [14]: 0.576% and 10.5%
max response [19]: 3.12%

Oc1cc(Cl)c(Cl)c(Cl)c1Cl
Potency [2]: inactive
outcome [4]: inactive
outcome [5]: inactive
outcome [6]: inactive
Potency [7]: inactive
caspase-3 activation [8]: 8.07%
Potency [9]: inactive
Potency [10]: inactive
Potency [11]: inactive
Potency [12]: inactive
Potency [14]: 39.8 µM (active)
max response [19]: 0.278%

O=[N+]([O-])c1cccc(CCl)c1
activity change, negative = cytotoxicity [20]: -132% (active)
Potency [2]: inactive
outcome [3]: inactive
outcome [5]: inactive
outcome [6]: inactive
Potency [7]: inactive
caspase-3 activation [8]: -1.48%
Potency [17]: inactive
Potency [13]: inactive
activity change % (negative = inhibition) [18]: -16.3%
Potency [15]: inactive
Potency [16]: inactive
max response [19]: 0.189%

N#C/C=C/C#N
activity change, negative = cytotoxicity [20]: -156% (active)
Potency [1]: 15.8 µM (active)
outcome [3]: inactive
outcome [4]: inactive
outcome [5]: inactive
outcome [6]: inactive
Potency [10]: 31.6 µM (active)
Potency [11]: 39.8 µM (active)
Potency [12]: 15.8 µM (active)
Potency [17]: inactive
Potency [13]: inactive
activity change % (negative = inhibition) [18]: -13.1%
Potency [15]: inactive
Potency [16]: inactive
max response [19]: -6.4%

Nc1ccc(-c2ccc(N)c(Cl)c2)cc1Cl
Potency [20]: 15.8 µM (active)
Potency [1]: 12.6 µM (active)
Potency [2]: 31.6 µM (active)
outcome [4]: inactive
outcome [5]: inactive
Potency [7]: inactive
caspase-3 activation [8]: 4.67%
Potency [9]: inactive
Potency [11]: inactive
Potency [17]: inactive
activity change % (negative = inhibition) [18]: -10.6% and -0.523%
activation [14]: 14% and 23.3%
Potency [15]: 42.2 µM (active)
Potency [16]: 37.6 µM (active)
max response [19]: -4.73% and -2.04%

c1ccc2c(c1)ccc1cc3c(ccc4ccccc43)cc12
Potency [14]: 39.8 µM (active)
